# Source: publication PMC7862700, “An all-to-all approach to the identification of sequence-specific readers for epigenetic DNA modifications on cytosine”
# Legend:
# Test in all cases: DAPPL (digital affinity profiling via proximity ligation, sequencing); 10 mM Tris-HCl pH 7.5, 50 mM NaCl, 1 mM DTT, 4% glycerol, room temperature, 30 min; GST-TFs on glutathione beads, 16-mer random dsDNA library, 0.1% formaldehyde crosslink after washing; high values mean tight binding
# FEV = molecular target: T1, FEV (Homo sapiens, UniProt Q99581 1-238); settings: protein: recombinant; tags: N-terminal GST; dsDNA, one strand shown
# T1 sequence: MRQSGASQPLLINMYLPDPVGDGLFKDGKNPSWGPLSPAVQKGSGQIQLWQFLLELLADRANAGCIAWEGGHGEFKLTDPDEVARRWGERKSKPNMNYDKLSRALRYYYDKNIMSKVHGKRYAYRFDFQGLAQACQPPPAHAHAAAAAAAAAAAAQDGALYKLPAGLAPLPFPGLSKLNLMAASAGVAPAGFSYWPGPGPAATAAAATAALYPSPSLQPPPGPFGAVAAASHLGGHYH
# Method in brief: (§1)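 After expression in yeast as GST fusions, human transcription factors were bound to glutathione beads, DNA-barcoded and mixed with a tag-only sample. The pools were incubated with 200 nmole of a 16-mer random double-stranded DNA library in Tris/NaCl/DTT/glycerol buffer (30 min, room temperature), washed and crosslinked with 0.1% formaldehyde. Proximity ligation with BsaI/T4 ligase ran for 1 h at 37 °C, before PCR amplification and sequencing on an Illumina NextSeq500. Binding signal is a hexamer's read frequency for a factor divided by its frequency for the tag-only sample.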
# ETV5 = ETV5 (Homo sapiens, UniProt P41161 1-510); settings: protein: recombinant; tags: N-terminal GST; dsDNA, one strand shown
# Chain of ETV5 (P41161 whole entry): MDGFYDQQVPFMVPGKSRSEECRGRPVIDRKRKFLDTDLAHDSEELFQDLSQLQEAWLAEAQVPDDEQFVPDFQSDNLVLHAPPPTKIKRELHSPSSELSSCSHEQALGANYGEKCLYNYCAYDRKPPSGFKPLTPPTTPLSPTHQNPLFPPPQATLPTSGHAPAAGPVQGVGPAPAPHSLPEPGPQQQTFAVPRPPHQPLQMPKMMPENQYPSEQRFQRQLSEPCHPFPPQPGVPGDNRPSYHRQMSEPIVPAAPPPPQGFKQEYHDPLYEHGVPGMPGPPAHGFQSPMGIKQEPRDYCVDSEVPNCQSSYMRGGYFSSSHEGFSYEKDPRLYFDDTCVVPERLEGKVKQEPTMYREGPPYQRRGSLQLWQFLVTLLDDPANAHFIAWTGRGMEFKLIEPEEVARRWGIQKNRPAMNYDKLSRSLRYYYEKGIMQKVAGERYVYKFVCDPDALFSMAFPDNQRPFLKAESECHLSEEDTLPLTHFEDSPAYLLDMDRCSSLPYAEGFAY
# Method in brief: as §1
# HSF1 = HSF1 (Homo sapiens, UniProt Q00613 1-529); settings: protein: recombinant; tags: N-terminal GST; chain copies: 3; dsDNA, one strand shown
# Chain of HSF1 (Q00613 whole entry): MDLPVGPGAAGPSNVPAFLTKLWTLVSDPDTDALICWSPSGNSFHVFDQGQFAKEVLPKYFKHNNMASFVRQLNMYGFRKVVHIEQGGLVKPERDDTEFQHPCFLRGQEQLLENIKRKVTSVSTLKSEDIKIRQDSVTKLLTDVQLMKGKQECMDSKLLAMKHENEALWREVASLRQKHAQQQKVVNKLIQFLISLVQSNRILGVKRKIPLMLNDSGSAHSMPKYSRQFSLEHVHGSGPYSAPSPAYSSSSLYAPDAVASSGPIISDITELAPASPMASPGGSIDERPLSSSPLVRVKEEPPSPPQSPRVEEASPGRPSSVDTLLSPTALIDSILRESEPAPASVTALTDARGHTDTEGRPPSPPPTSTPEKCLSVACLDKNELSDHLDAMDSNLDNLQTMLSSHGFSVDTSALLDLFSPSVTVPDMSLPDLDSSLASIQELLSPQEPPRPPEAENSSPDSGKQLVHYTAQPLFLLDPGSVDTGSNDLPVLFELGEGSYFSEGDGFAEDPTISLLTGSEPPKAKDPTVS
# Method in brief: as §1
# SPIC = molecular target: T2, SPIC (Homo sapiens, UniProt Q8N5J4 1-248); settings: protein: recombinant; tags: N-terminal GST; dsDNA, one strand shown
# T2 sequence: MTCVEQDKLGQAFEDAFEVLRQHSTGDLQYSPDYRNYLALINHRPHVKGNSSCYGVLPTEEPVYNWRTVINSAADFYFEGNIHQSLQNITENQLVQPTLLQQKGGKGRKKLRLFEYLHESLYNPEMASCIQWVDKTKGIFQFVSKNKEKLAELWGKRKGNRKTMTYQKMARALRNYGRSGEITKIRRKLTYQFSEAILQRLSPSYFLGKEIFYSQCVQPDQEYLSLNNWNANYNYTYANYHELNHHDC
# Method in brief: as §1
# ELF4 = ELF4 (Homo sapiens, UniProt Q99607 1-663); settings: protein: recombinant; tags: N-terminal GST; dsDNA, one strand shown
# Chain of ELF4 (Q99607 whole entry): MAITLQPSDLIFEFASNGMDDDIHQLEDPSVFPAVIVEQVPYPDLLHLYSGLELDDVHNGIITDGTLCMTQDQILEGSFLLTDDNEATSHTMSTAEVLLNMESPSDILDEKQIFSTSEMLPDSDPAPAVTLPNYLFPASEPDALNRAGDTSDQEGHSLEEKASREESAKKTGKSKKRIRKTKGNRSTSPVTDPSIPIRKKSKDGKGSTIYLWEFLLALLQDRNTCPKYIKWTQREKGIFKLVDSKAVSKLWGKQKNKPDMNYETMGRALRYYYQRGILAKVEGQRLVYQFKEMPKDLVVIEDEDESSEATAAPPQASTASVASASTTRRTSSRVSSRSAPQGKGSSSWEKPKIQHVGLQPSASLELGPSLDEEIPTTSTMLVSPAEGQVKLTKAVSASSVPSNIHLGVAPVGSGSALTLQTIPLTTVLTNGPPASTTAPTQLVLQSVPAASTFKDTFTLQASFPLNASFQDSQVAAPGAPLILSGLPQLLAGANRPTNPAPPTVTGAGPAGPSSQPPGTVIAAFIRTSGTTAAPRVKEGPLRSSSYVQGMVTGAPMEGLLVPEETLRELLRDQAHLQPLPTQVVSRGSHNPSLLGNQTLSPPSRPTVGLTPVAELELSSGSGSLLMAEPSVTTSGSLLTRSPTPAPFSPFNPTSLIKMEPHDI
# Method in brief: as §1
# ELK4 = molecular target: T3, ELK4 (Homo sapiens, UniProt P28324-2 1-405); settings: protein: recombinant; tags: N-terminal GST; dsDNA, one strand shown
# T3 sequence: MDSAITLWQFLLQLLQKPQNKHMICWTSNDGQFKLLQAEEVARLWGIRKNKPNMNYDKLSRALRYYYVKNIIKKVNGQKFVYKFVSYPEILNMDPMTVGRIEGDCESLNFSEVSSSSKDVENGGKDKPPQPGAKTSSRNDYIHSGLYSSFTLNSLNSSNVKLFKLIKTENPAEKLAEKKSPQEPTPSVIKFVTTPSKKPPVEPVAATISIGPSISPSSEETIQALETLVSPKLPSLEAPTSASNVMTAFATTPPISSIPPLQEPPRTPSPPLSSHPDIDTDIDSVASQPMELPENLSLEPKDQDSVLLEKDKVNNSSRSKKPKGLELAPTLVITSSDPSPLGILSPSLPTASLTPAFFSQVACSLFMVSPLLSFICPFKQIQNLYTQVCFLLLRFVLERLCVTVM
# Method in brief: as §1
# ETV2 = molecular target: T4, ETV2 (Homo sapiens, UniProt O00321 1-342); settings: protein: recombinant; tags: N-terminal GST; dsDNA, one strand shown
# T4 sequence: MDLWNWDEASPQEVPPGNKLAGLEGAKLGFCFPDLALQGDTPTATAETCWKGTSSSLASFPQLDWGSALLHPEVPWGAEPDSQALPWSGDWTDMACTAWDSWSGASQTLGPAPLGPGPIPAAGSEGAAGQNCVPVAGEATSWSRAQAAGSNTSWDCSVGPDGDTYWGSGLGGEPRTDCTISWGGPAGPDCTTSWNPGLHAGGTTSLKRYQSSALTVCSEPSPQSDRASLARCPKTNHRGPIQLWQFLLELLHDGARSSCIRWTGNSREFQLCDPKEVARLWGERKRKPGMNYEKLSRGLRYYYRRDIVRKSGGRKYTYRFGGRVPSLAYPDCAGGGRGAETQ
# Method in brief: as §1
# ELF3 = molecular target: T5, ELF3 (Homo sapiens, UniProt P78545 1-371); settings: protein: recombinant; tags: N-terminal GST; dsDNA, one strand shown
# T5 sequence: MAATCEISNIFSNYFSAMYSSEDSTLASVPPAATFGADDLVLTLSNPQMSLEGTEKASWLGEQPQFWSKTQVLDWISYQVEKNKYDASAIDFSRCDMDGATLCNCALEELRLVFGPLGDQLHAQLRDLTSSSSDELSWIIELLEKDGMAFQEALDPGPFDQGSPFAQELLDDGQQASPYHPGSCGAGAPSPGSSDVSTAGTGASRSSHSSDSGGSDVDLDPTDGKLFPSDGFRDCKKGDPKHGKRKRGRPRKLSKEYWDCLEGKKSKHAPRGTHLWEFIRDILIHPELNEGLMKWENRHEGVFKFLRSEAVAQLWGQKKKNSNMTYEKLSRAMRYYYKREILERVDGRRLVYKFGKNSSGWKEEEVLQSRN
# Method in brief: as §1
# CRX = CRX (Homo sapiens, UniProt O43186 1-299); settings: protein: recombinant; tags: N-terminal GST; dsDNA, one strand shown
# Chain of CRX (O43186 whole entry): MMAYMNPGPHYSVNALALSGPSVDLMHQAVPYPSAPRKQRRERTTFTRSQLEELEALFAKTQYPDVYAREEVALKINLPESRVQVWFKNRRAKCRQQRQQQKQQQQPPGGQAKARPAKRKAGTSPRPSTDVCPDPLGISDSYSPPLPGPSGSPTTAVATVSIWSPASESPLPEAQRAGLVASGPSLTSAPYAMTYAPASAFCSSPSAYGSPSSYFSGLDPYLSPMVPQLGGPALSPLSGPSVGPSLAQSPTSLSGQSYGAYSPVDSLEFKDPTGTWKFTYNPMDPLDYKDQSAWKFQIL
# Method in brief: as §1
# ETV1 = ETV1 (Homo sapiens, UniProt P50549 1-477); settings: protein: recombinant; tags: N-terminal GST; dsDNA, one strand shown
# Chain of ETV1 (P50549 whole entry): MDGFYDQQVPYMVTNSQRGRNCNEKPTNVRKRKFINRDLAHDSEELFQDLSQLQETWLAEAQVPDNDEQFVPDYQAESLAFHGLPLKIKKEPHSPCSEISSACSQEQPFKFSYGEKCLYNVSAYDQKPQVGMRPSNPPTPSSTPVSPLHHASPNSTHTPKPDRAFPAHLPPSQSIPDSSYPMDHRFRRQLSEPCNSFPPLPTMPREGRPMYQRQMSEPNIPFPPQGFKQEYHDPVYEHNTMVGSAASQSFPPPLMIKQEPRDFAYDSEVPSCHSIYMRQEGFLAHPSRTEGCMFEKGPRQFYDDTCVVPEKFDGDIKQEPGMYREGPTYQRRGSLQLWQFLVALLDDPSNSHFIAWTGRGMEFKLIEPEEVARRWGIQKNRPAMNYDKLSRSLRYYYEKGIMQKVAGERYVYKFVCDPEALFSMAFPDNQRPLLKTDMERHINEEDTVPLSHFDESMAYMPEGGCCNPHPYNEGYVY
# Method in brief: as §1
sequence,measurement,setting,value
ATTTAG,binding signal,FEV,"1.08 fold enrichment (6-mer frequency, TF over GST control)"
same,binding signal,ETV5,"1.06 fold enrichment (6-mer frequency, TF over GST control)"
same,binding signal,HSF1,"1.37 fold enrichment (6-mer frequency, TF over GST control)"
same,binding signal,SPIC,"1.2 fold enrichment (6-mer frequency, TF over GST control)"
same,binding signal,ELF4,"1.05 fold enrichment (6-mer frequency, TF over GST control)"
same,binding signal,ELK4,"1.17 fold enrichment (6-mer frequency, TF over GST control)"
same,binding signal,ETV2,"1.3 fold enrichment (6-mer frequency, TF over GST control)"
same,binding signal,ELF3,"1.17 fold enrichment (6-mer frequency, TF over GST control)"
same,binding signal,CRX,"1.66 fold enrichment (6-mer frequency, TF over GST control)"
same,binding signal,ETV1,"1.11 fold enrichment (6-mer frequency, TF over GST control)"
